We go through 11 compounds from ChEMBL document CHEMBL3988442, “University of Dundee, Small-Polar-MMV Screening Library” (2021).

For some of these results: Results with a measured potency or affinity are listed apart.

Common to all, as to design: scale not given: direction of the effect not stated beside the values
For assay [1], the target named is Protein translocase subunit SecA (Escherichia coli (strain K12)) (UniProt P10408). Put plainly: Assay to Identify E. coli SecA ATPase Inhibitors. The format is functional. To be noted: 30 µM.
Sequence of Protein translocase subunit SecA (Escherichia coli (strain K12)) (P10408 whole entry): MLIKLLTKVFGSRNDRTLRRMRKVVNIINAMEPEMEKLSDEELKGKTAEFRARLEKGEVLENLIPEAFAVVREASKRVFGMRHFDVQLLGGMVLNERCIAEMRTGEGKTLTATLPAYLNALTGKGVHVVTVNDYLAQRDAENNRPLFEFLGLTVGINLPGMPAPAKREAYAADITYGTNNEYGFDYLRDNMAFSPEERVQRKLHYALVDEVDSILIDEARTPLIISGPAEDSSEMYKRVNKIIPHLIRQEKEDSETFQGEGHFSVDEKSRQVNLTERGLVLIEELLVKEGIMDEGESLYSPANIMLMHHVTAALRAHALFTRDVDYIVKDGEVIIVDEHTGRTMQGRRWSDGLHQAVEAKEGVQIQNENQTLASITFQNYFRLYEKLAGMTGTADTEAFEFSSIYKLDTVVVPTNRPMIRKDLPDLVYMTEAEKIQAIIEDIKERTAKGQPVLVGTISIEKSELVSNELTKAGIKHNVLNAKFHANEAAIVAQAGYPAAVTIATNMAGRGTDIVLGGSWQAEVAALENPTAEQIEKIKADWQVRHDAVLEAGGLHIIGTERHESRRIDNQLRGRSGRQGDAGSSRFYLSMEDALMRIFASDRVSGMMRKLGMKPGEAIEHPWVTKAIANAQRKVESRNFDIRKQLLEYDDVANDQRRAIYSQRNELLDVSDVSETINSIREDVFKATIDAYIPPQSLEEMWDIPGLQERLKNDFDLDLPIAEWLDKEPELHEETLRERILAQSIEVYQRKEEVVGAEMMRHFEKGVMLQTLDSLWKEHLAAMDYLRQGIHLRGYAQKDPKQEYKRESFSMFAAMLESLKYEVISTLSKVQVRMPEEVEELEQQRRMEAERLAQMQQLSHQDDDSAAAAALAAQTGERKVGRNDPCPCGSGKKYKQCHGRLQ
Assay [2] concerns the target T1, Ubiquitin-activating enzyme e1, putative (Leishmania donovani (strain BPK282A1)) (UniProt E9BSI1).
T1 sequence (whole entry): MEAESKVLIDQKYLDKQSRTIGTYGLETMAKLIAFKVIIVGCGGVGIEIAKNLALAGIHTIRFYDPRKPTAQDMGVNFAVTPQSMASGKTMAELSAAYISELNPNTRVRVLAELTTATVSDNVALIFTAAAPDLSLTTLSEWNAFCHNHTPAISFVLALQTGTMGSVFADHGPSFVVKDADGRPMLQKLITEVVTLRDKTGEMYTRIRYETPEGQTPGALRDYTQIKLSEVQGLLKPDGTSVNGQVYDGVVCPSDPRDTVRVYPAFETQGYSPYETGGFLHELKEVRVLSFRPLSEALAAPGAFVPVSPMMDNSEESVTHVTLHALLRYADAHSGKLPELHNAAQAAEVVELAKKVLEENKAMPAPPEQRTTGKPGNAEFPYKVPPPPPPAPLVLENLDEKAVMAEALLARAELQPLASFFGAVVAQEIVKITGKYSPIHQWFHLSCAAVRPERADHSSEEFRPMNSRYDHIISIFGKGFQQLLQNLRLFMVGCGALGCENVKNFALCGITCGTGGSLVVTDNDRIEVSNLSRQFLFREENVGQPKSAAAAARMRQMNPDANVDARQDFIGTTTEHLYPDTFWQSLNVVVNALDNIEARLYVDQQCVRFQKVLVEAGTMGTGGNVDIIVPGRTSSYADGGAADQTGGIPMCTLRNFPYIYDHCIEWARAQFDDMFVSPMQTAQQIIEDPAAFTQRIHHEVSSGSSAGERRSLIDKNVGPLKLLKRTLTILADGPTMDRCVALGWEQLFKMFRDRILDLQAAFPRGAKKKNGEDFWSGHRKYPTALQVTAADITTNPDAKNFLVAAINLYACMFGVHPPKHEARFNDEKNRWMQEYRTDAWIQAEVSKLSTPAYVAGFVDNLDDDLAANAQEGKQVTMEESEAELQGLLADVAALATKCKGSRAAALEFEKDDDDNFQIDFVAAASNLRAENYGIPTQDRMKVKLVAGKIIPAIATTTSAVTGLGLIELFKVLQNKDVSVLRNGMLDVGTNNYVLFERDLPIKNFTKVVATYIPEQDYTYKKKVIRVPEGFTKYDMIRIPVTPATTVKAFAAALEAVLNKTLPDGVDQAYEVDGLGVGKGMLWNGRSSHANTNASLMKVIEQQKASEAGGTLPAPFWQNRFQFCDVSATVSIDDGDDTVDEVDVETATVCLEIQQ
The experiment in a line: Leishmania donovani Ubiquitin Activating Enzyme (LdE1). The format is functional. To be noted: 30 µM.

Assay [3] deals with AMP-activated protein kinase, AMPK (Homo sapiens) (UniProt P54646+O43741+P54619+Q9UGJ0+Q9Y478+Q13131+Q9UGI9). The experiment in a line: AMP-dependent Kinase enzyme assay. An in vitro enzyme assay that detects ADP turnover that is directly proportional to AMPK activity. This uses naive AMPK that is activated during the assay with MK-8722. The format is functional. As to conditions: 30 µM.

Assay [4] addresses Sialic acid-binding Ig-like lectin 9 (Homo sapiens) (UniProt Q9Y336). The experiment in a line: Hs-Siglec9 ALPHAscreen SOP 20170721. To be noted: 10 µM. For orientation: Bead proximity is the source of the signal in Alpha formats.
For assay [5], the system named is Trypanosoma cruzi. Put plainly: Trypanosoma cruzi phosphomannomutase and mannose-1-phosphate guanylyltransferase assay. Format: functional. As to conditions: 10 µM.
Assay [6] addresses T2, Arginase-2, mitochondrial (Homo sapiens) (UniProt P78540).
T2 sequence (whole entry): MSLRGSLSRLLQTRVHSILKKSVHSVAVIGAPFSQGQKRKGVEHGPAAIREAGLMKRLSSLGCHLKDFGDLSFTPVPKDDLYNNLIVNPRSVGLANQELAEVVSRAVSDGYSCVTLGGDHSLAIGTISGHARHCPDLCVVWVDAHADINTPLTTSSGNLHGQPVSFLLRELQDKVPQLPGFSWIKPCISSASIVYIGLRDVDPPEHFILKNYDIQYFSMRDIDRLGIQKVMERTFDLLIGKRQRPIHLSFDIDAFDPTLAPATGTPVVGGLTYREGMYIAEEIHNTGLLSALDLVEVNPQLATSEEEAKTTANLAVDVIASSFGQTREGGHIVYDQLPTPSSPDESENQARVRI
The experiment in a line: in vitro enzyme assay to detect the production of urea directly proportional to the activity of Arginase II. Also: in the data most compounds retested in dose-response had high values. To be noted: 33.3 µM. The format is functional.

The target in assay [7] is T3, Proteasome subunit beta (Trypanosoma cruzi) (UniProt O96673).
T3 sequence (whole entry): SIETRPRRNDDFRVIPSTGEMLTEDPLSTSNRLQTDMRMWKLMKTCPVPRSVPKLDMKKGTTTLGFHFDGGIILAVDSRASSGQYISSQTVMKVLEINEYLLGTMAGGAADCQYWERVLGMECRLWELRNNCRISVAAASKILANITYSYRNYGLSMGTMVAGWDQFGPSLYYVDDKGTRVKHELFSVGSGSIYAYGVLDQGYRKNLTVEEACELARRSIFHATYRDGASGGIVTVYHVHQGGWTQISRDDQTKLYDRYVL
The experiment in a line: Trypanosoma cruzi proteasome chymotrypsin-like activity (TcProtChymo) assay. Also: in the data most compounds retested in dose-response had high values. The format is functional. As to conditions: 9.37 µM.

The species named for assay [8] is Homo sapiens. The experiment in a line: To identify inhibition of the IFN signalling (Jak-Stat) pathway via expression of an eGFP reporter gene under the control of an IFN-stimulated response element (ISRE) containing MxA promoter. As to conditions: 30 µM. Format: functional. Background: In a reporter assay the amount or activity of a reporter protein is the signal.

The target in assay [9] is T4, Tyrosyl-tRNA synthetase, putative (Trypanosoma cruzi (strain CL Brener)) (UniProt Q4DSP6).
T4 sequence (whole entry): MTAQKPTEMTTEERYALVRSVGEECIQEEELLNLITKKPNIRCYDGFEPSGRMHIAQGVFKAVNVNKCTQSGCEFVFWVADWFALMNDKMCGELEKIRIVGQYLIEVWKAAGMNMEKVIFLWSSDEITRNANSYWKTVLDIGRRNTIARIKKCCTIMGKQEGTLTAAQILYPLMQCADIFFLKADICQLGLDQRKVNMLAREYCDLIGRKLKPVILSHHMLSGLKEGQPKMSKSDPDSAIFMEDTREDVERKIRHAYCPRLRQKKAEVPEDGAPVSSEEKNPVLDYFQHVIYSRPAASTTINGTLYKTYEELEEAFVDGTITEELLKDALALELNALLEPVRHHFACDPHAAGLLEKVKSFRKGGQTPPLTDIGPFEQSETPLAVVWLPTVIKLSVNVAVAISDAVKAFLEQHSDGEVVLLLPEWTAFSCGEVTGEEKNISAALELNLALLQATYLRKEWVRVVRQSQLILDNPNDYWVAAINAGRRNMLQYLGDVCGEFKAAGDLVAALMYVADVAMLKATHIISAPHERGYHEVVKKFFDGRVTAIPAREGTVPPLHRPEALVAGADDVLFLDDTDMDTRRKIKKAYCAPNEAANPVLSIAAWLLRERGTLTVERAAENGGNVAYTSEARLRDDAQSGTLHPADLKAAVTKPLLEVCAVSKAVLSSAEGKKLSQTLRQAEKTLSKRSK
Put plainly: Trypanosoma cruzi tyrosyl tRNA synthetase (TcYRS) _High Tyrosine SOP. Also: in the data most compounds retested in dose-response had high values. Format: functional. To be noted: 30 µM.

The target of assay [10] is T4, Tyrosyl-tRNA synthetase, putative (Trypanosoma cruzi (strain CL Brener)). The experiment in a line: Trypanosoma cruzi tyrosyl tRNA synthetase (TcYRS) SOP. The format is functional. To be noted: 30 µM.
Assay [11] deals with Chromo domain-containing protein 1 (Saccharomyces cerevisiae (strain ATCC 204508 / S288c) (Baker's yeast)) (UniProt P32657). Put plainly: ScCHD-1 Enzyme Inhibition Assay. Also: in the data most compounds retested in dose-response had high values. Format: functional. As to conditions: 30 µM.
Sequence of Chromo domain-containing protein 1 (Saccharomyces cerevisiae (strain ATCC 204508 / S288c) (Baker's yeast)) (P32657 whole entry, the tested form may be a part): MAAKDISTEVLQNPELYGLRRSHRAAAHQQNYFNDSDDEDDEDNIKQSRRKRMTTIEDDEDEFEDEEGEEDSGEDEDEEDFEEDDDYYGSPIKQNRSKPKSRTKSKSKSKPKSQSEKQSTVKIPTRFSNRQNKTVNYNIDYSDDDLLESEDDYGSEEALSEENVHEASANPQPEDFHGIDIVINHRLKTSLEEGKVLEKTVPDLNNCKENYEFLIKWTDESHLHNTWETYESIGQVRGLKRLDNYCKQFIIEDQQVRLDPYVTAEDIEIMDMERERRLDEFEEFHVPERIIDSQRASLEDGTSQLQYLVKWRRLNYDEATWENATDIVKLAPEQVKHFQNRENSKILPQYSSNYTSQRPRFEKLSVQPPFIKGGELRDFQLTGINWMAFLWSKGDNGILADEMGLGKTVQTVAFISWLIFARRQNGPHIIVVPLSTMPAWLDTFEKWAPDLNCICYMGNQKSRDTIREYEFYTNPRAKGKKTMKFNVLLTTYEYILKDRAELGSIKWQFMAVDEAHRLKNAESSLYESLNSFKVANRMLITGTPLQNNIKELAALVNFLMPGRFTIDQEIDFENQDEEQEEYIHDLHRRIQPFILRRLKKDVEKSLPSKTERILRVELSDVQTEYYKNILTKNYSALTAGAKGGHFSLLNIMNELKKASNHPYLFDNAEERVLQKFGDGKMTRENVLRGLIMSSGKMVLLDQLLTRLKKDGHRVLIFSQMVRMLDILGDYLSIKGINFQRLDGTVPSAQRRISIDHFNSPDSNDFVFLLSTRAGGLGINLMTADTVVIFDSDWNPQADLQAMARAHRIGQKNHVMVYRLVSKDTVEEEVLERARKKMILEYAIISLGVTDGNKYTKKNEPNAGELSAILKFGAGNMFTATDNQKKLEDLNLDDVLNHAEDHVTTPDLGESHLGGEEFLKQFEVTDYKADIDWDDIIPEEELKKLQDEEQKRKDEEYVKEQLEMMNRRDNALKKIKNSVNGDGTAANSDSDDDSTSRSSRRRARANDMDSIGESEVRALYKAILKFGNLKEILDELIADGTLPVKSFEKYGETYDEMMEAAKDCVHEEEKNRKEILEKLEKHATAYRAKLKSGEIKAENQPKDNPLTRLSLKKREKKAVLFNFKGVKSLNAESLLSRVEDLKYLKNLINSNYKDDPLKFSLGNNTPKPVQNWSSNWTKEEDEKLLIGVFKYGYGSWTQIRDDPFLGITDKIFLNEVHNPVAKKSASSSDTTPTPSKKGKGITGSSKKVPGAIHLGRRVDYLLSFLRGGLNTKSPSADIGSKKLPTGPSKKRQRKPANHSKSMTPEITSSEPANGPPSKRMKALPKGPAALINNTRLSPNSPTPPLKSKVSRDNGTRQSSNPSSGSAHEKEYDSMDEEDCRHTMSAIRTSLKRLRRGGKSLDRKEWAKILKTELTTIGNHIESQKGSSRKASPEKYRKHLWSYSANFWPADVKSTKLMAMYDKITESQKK

Sequence of Sialic acid-binding Ig-like lectin 9 (Homo sapiens) (Q9Y336 whole entry): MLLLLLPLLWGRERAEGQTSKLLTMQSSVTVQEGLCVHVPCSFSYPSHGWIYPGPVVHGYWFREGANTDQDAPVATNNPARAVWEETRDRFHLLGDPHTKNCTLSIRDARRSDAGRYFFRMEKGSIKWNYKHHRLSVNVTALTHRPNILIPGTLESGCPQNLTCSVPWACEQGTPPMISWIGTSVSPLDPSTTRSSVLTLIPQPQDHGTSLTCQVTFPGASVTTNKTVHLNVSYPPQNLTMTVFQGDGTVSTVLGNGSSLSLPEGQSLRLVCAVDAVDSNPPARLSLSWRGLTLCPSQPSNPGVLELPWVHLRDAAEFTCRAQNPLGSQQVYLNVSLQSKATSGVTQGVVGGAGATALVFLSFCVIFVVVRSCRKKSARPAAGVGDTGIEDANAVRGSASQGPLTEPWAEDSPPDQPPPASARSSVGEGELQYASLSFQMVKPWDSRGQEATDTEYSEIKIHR

For the compound `COc1c(C2CCCN2C(=O)c2cccc(C(N)=O)c2)c(C)nn1C` (stereo unspecified), the Percent Effect in [1] is -6.26%; in assay [2], 10.4%; in assay [3] it was 7.89%; in [4] it was -11.9%; in assay [5], -5.19%; in assay [6], -2.32%. In addition, the Percent Effect in assay [7] was 3.96%; in assay [8] it was 17.6%; in assay [9], 0%; in assay [10], 2.35%; in assay [11], -17.8%.

Turning to `COc1ccc(-c2noc(CN3CCOCC3C)n2)cc1OC` (stereo unspecified), the Percent Effect in assay [1] was -2.2%; in assay [2], 18.9%; in assay [3], -11.1%; in assay [4], 15.8%; in assay [5], 0.0943%; in [6], -6.81%. In addition, the Percent Effect is 8.83% in assay [7]; 28.9% in assay [8]; 5.42% in assay [9]; 16.1% in [10]; -11% in assay [11].

For `CCCNCc1cc2c(C)cc(C)cc2n2c(=O)n(C)nc12`, the Percent Effect in assay [1] was -5.13%; in assay [2] it was 4.05%; in assay [3], 11%; in assay [4], 0.45%; in assay [5] it was 4.94%; in assay [6], 9.05%. The Percent Effect in assay [7] was 5.62%; in assay [8] it was 16.2%; in assay [9], 4.3%; in [10], 3.9%; in assay [11], -20%.

As for `CN1CCCC[C@@H]2[C@H]1[C@@H](c1ccccc1)CCN2C(=O)c1cnccn1`, the Percent Effect in assay [1] was -4.56%; in [2], 1.35%; in [3], 4.14%; in assay [4], 1.98%; in assay [5], 0.988%; in assay [6], -3.48%. The Percent Effect in [7] is 21.2%; in assay [8], -2.99%; in assay [9] it was 5.38%; in assay [10] it was 11.7%; in assay [11] it was -17.5%.

With `Cc1ccc(C2COCCN2C(=O)c2ccc(N(C)C)cc2)o1` (stereo unspecified), the Percent Effect in [1] was -1.88%; in [2] it was 10.7%; in assay [3], -8.36%; in assay [4] it was 13.4%; in [5], 3.02%; in [6], 13.5%. Further, the Percent Effect was 15.9% in assay [7]; 19.2% in assay [8]; 2.73% in assay [9]; 18.5% in [10]; -4.41% in assay [11].

Turning to `CC(C)N1CCn2c(nc3cc(C(N)=O)ccc32)C1`, the Percent Effect in assay [1] was -8.72%; in [2], 12%; in assay [3] it was -4.63%; in [4], 7.53%; in [5], 0.393%; in [6] it was -8.63%. Besides, the Percent Effect in [7] was 8.87%; in [8], 2.55%; in assay [9] it was 2.12%; in [10], 12.8%; in [11], -11.8%.

For `CNCC(=O)N1CC(c2cc(Nc3ncccn3)nc(C)n2)C1`, the Percent Effect in assay [1] is 0.103%; in [2], 10.7%; in [3] it was 6.11%; in assay [4] it was -7.15%; in [5], -4.33%; in [6] it was -1.63%. Besides, the Percent Effect in assay [7] was 8.9%; in assay [8], 13.8%; in [9], 10.6%; in assay [10], 16.7%; in [11] it was -1.56%.

For the compound `c1ccc(OCCCN2CCN(c3ccc4nncn4n3)CC2)cc1`, the Percent Effect in [1] was -7.97%; in [2] it was -18.2%; in assay [3], -5.57%; in assay [4], 15.6%; in [5] it was 8.61%; in assay [6], -5.69%. Moreover, the Percent Effect is 17.6% in assay [7]; 47.8% in assay [8]; 18.4% in assay [9]; 24.4% in assay [10]; -1.5% in assay [11].

On to `O=C(Nc1cnccn1)[C@@H]1COC[C@H]2CN(C3CCCC3)C[C@H]21`, for which the Percent Effect in assay [1] was -8.34%; in assay [2], 13.5%; in assay [3] it was -5.42%; in [4] it was 16.7%; in assay [5], 3.91%; in assay [6] it was 3.33%. Further, the Percent Effect in [7] was 3.97%; in assay [8], -6.67%; in assay [9], 6.93%; in assay [10], 11%; in assay [11] it was -4.69%.

Consider `CCc1nccn1C1CCCN(C(=O)c2ccc3nncn3c2)C1` (stereo unspecified), for which the Percent Effect in [1] is -5.07%; in assay [2], 7.79%; in assay [3], -4.63%; in assay [4] it was 9.34%; in [5], 5.06%; in assay [6], -1.78%. Further, the Percent Effect was 2.03% in assay [7]; 9.22% in assay [8]; 6.8% in [9]; 19.5% in assay [10]; -7.6% in assay [11].

On to `O=C(Nc1ccc(CCN2CCC(O)CC2)cc1)Nc1cccnc1`, for which the Percent Effect in assay [1] was -1.45%; in assay [2], 5.41%; in assay [3], -3.72%; in [4], 8.33%; in [5], -1.54%; in assay [6], -1.91%. Besides, the Percent Effect in [7] is 18.4%; in assay [8], 8.03%; in assay [9] it was 6.88%; in assay [10] it was 4.88%; in assay [11], -3.57%.
